Values joined by “and” are separate entries in the source; they are usually repeats but may differ in a detail not shown here. Equal entries are not always repeated. The whole screen tested about 5,500 compounds, of which about 2,000 (36%) were called active. Roughly 18% stayed inconclusive and do not appear here. Cut-off read from the data, not from the text of the source: active = normalized growth mostly below about 0.91 (no sharp cut-off); inconclusive = no clear call, values can overlap the other calls; inactive = mostly above about 0.92. Some of the results follow.
Experiment: chemical genetic growth profiling, strain panel (AID 1159580);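 note: tested at 20 µM; growth read once vehicle control cultures reached saturation at 30 °C; 1 = growth at the plate median or of vehicle wells; lower values mean less growth of the strain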
Settings: growth OD

Measured: normalized growth

CNCCC(Oc1ccc(C(F)(F)F)cc1)c1ccccc1 (stereo unspecified)
inactive: S. cerevisiae deletion strains, locus YJR075W, strain HOC1, stronger effect = lower value 0.985 and 1.01 | S. cerevisiae deletion strains, locus YKL009W, strain mrt4, stronger effect = lower value 0.959 | S. cerevisiae deletion strains, locus YKL068W, stronger effect = lower value 1 | S. cerevisiae deletion strains, locus YKL085W, strain MDH1 (second series), stronger effect = lower value 0.999 | S. cerevisiae deletion strains, locus YKL085W, strain MDH1, stronger effect = lower value 0.999 | S. cerevisiae deletion strains, locus YKL160W, strain elf1, stronger effect = lower value 0.984 | S. cerevisiae deletion strains, locus YKL190W, strain CNB1, stronger effect = lower value 1.01 | S. cerevisiae deletion strains, locus YKR001C, strain vps1, stronger effect = lower value 1.01 | S. cerevisiae deletion strains, locus YKR026C, strain gcn3, stronger effect = lower value 0.983 | S. cerevisiae deletion strains, locus YKR091W, strain srl3, stronger effect = lower value 0.991 | S. cerevisiae deletion strains, locus YLL001W, strain dnm1, stronger effect = lower value 0.979 | S. cerevisiae deletion strains, locus YLL026W, stronger effect = lower value 0.987 | S. cerevisiae deletion strains, locus YLL041C, strain sdh2, stronger effect = lower value 0.988 | S. cerevisiae deletion strains, locus YLR027C, strain aat2, stronger effect = lower value 0.99 | S. cerevisiae deletion strains, locus YLR058C, strain SHM2, stronger effect = lower value 1.01 | S. cerevisiae deletion strains, locus YLR102C, strain apc9, stronger effect = lower value 0.987 | S. cerevisiae deletion strains, locus YLR113W, strain HOG1, stronger effect = lower value 1.01 | S. cerevisiae deletion strains, locus YLR221C, strain rsa3, stronger effect = lower value 0.985 | S. cerevisiae deletion strains, locus YLR258W, strain gsy2, stronger effect = lower value 0.99 | S. cerevisiae deletion strains, locus YLR262C, strain YPT6 (second series), stronger effect = lower value 1.04 | S. cerevisiae deletion strains, locus YLR268W, strain sec22, stronger effect = lower value 0.985 | S. cerevisiae deletion strains, locus YLR320W, strain mms22, stronger effect = lower value 0.968 | S. cerevisiae deletion strains, locus YLR330W, strain CHS5, stronger effect = lower value 1.01 | S. cerevisiae deletion strains, locus YLR342W, strain FKS1 (second series), stronger effect = lower value 0.982 | S. cerevisiae deletion strains, locus YLR342W, strain FKS1, stronger effect = lower value 0.988 | S. cerevisiae deletion strains, locus YLR357W, strain rsc2, stronger effect = lower value 0.977 | S. cerevisiae deletion strains, locus YLR370C, strain arc18, stronger effect = lower value 0.981 | S. cerevisiae deletion strains, locus YLR371W, strain rom2, stronger effect = lower value 0.985 | S. cerevisiae deletion strains, locus YLR384C, strain iki3, stronger effect = lower value 0.97 | S. cerevisiae deletion strains, locus YLR418C, strain cdc73, stronger effect = lower value 0.983 | S. cerevisiae deletion strains, locus YML016C, strain PPZ1, stronger effect = lower value 1.02 | S. cerevisiae deletion strains, locus YML032C, strain rad52, stronger effect = lower value 0.998 | S. cerevisiae deletion strains, locus YML120C, strain ndi1, stronger effect = lower value 0.993 | S. cerevisiae deletion strains, locus YML124C, strain tub3, stronger effect = lower value 0.992 | S. cerevisiae deletion strains, locus YMR058W, strain fet3, stronger effect = lower value 0.99 | S. cerevisiae deletion strains, locus YMR078C, strain ctf18, stronger effect = lower value 0.999 | S. cerevisiae deletion strains, locus YMR125W, strain sto1, stronger effect = lower value 0.989 | S. cerevisiae deletion strains, locus YMR129W, stronger effect = lower value 0.998 | S. cerevisiae deletion strains, locus YMR205C, strain PFK2, stronger effect = lower value 0.967 | S. cerevisiae deletion strains, locus YMR223W, strain ubp8, stronger effect = lower value 0.996 | S. cerevisiae deletion strains, locus YMR231W, strain pep5, stronger effect = lower value 0.992 | S. cerevisiae deletion strains, locus YMR263W, strain SAP30, stronger effect = lower value 0.995 | S. cerevisiae deletion strains, locus YMR307W, strain GAS1, stronger effect = lower value 1.09 | S. cerevisiae deletion strains, locus YNL067W, strain RPL9B, stronger effect = lower value 1.01 | S. cerevisiae deletion strains, locus YNL071W, strain lat1, stronger effect = lower value 0.993 | S. cerevisiae deletion strains, locus YNL128W, strain TEP1, stronger effect = lower value 0.992 and 1.03 | S. cerevisiae deletion strains, locus YNL153C, strain GIM3, stronger effect = lower value 1.01 | S. cerevisiae deletion strains, locus YNL175C, strain NOP13, stronger effect = lower value 1.01 | S. cerevisiae deletion strains, locus YNL183C, strain NPR1, stronger effect = lower value 0.986 | S. cerevisiae deletion strains, locus YNL197C, strain WHI3, stronger effect = lower value 0.979 | S. cerevisiae deletion strains, locus YNL209W, strain ssb2, stronger effect = lower value 1.01 | S. cerevisiae deletion strains, locus YNL224C, strain SQS1, stronger effect = lower value 1.04 | S. cerevisiae deletion strains, locus YNL233W, strain BNI4, stronger effect = lower value 1.01 | S. cerevisiae deletion strains, locus YNL248C, strain rpa49, stronger effect = lower value 0.99 | S. cerevisiae deletion strains, locus YNL250W, strain rad50, stronger effect = lower value 0.996 | S. cerevisiae deletion strains, locus YNL271C, strain bni1, stronger effect = lower value 0.99 | S. cerevisiae deletion strains, locus YNL298W, strain CLA4, stronger effect = lower value 0.988 | S. cerevisiae deletion strains, locus YNL307C, strain MCK1, stronger effect = lower value 0.993 | S. cerevisiae deletion strains, locus YNL322C, strain KRE1 (second series), stronger effect = lower value 0.986 | S. cerevisiae deletion strains, locus YNL322C, strain KRE1, stronger effect = lower value 1 | S. cerevisiae deletion strains, locus YNR049C, strain mso1, stronger effect = lower value 0.987 | S. cerevisiae deletion strains, locus YNR052C, strain pop2, stronger effect = lower value 1 | S. cerevisiae deletion strains, locus YOL006C, strain TOP1, stronger effect = lower value 0.884 | S. cerevisiae deletion strains, locus YOL012C, strain htz1 0.953 | S. cerevisiae deletion strains, locus YOL147C, strain pex11, stronger effect = lower value 0.995 | S. cerevisiae deletion strains, locus YOR001W, strain rrp6, stronger effect = lower value 0.985 | S. cerevisiae deletion strains, locus YOR061W, strain CKA2, stronger effect = lower value 1.01 | S. cerevisiae deletion strains, locus YOR069W, strain VPS5, stronger effect = lower value 0.998 | S. cerevisiae deletion strains, locus YOR070C, strain gyp1, stronger effect = lower value 0.99 | S. cerevisiae deletion strains, locus YOR080W, strain dia2, stronger effect = lower value 0.997 | S. cerevisiae deletion strains, locus YOR083W, strain WHI5 (second series), stronger effect = lower value 0.908 | S. cerevisiae deletion strains, locus YOR083W, strain WHI5, stronger effect = lower value 0.982 | S. cerevisiae deletion strains, locus YOR106W, strain vam3, stronger effect = lower value 0.986 | S. cerevisiae deletion strains, locus YOR136W, strain idh2, stronger effect = lower value 0.99 | S. cerevisiae deletion strains, locus YOR144C, strain elg1, stronger effect = lower value 0.995 | S. cerevisiae deletion strains, locus YOR184W, strain ser1, stronger effect = lower value 1 | S. cerevisiae deletion strains, locus YOR231W, strain MKK1, stronger effect = lower value 1.02 | S. cerevisiae deletion strains, locus YOR265W, strain rbl2, stronger effect = lower value 0.995 | S. cerevisiae deletion strains, locus YOR270C, strain vph1, stronger effect = lower value 0.9 | S. cerevisiae deletion strains, locus YOR290C, strain snf2, stronger effect = lower value 0.981 | S. cerevisiae deletion strains, locus YOR316C, strain cot1, stronger effect = lower value 1 | S. cerevisiae deletion strains, locus YPL051W, strain arl3, stronger effect = lower value 0.992 | S. cerevisiae deletion strains, locus YPL055C, strain LGE1, stronger effect = lower value 1.02 and 1 | S. cerevisiae deletion strains, locus YPL078C, strain atp4, stronger effect = lower value 0.983 | S. cerevisiae deletion strains, locus YPL106C, strain sse1, stronger effect = lower value 0.971 | S. cerevisiae deletion strains, locus YPL240C, strain hsp82, stronger effect = lower value 0.997 | S. cerevisiae deletion strains, locus YPL241C, strain CIN2, stronger effect = lower value 1 | S. cerevisiae deletion strains, locus YPL256C, strain CLN2, stronger effect = lower value 1.06 | S. cerevisiae deletion strains, locus YPR119W, strain clb2, stronger effect = lower value 1 | S. cerevisiae deletion strains, locus YPR141C, strain kar3, stronger effect = lower value 0.999 | S. cerevisiae deletion strains, locus YPR163C, strain tif3, stronger effect = lower value 0.998 | S. cerevisiae deletion strains, locus YPR167C, strain met16, stronger effect = lower value 0.992 | S. cerevisiae deletion strains, strain wtn01, stronger effect = lower value 1.01 | S. cerevisiae strains, strain wild type, stronger effect = lower value 0.998
active: S. cerevisiae deletion strains, locus YLR039C, strain RIC1, stronger effect = lower value 1.41 [resistant] | S. cerevisiae deletion strains, locus YLR262C, strain YPT6, stronger effect = lower value 1.46 [resistant]

Reference: PubChem BioAssay AID1159580 (chemical genetic matrix, 2015)
